# Compound activity: PubChem, several laboratories
# sPLA2-III inh: human group III sPLA2 inhibitors, primary screen, biochemical, QFRET, BODIPY PC-A2 liposome substrate. Group 3 secretory phospholipase A2 (Homo sapiens), Q9NZ20. QFRET BODIPY PC-A2 liposome hydrolysis, fluorescence. inhibition, % at 12.2 µM. actives 0.56% (n = 370,000). AID 743126, 2013;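 active = inhibition above mean plus 3 SD of compounds lying within the high and low control bounds, cut at about 19% in these data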;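 also: 0% = median of test compound wells and 100% = no enzyme DMSO wells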
# Target sequence (Q9NZ20 whole entry, looked up): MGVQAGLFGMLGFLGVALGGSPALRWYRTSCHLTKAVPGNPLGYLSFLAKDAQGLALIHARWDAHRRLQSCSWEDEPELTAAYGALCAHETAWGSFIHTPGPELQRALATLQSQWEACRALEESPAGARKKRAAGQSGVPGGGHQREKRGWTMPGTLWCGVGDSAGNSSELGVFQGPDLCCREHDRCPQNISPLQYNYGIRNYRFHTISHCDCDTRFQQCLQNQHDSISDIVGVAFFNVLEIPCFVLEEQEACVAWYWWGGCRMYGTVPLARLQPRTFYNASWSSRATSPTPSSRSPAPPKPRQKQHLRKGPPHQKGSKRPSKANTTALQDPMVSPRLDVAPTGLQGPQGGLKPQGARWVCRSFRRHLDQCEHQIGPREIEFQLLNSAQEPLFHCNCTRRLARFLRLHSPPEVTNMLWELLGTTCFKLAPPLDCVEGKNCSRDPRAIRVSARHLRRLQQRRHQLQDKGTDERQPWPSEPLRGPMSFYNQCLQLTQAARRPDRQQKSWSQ
# GRIN3A LBD mod: binders of NR3A ligand-binding domain, primary screen, biophysical, differential scanning fluorimetry, uHTS. Glutamate receptor ionotropic, NMDA 3A (GRIN3A) ligand-binding domain. NR3A LBD differential scanning fluorimetry, Tm shift; 0% = protein alone, 100% = glycine-bound protein. Tm shift relative to glycine control, % at 25 µM. actives 2.5% (n = 340,000);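 active = melting temperature shift of at least 10% of the positive control shift, at one fixed dose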
# ADAM10 inh: human ADAM10 inhibitors, primary screen, biochemical, QFRET, HTS | Disintegrin and metalloproteinase domain-containing protein 10 (Homo sapiens), O14672 | recombinant ADAM10, EDANS/DABCYL FRET peptide cleavage, 3 h | inhibition, % at 7 µM | actives 0.62% (n = 370,000);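 active = inhibition above a per-campaign cutoff equal to the mean of compounds falling between control-based bounds plus 3 SD, cut at about 20% in these data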;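 also: 0% = DMSO wells while the 100% control is not disclosed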
# FAS-TE inh: FAS thioesterase domain inhibitors, primary screen, biochemical, fluorescence intensity, uHTS. Fatty acid synthase (Homo sapiens), P49327. inhibition, % at 15 µM. AID 602261, 2012. actives 0.67% (n = 360,000). recombinant FAS-TE, OMFH fluorogenic substrate, fluorescence endpoint;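 active = compounds whose normalised, plate-corrected inhibition of enzyme fluorescence in the single-dose primary screen is 50% or more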;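 also: 0% = DMSO with enzyme and 100% = substrate without enzyme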
# ADAM17 inh: ADAM17 inhibitors, primary screen, biochemical, QFRET. Disintegrin and metalloproteinase domain-containing protein 17 (Homo sapiens), P78536. recombinant ADAM17, EDANS/DABCYL FRET peptide cleavage. inhibition, % at 6.95 µM. actives 0.83% (n = 370,000). AID 720648, 2013;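 active = inhibition above the mean of compounds lying between control limits plus 3 SD, set per campaign, cut at about 8.5% in these data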;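 also: 0% = DMSO-only wells as the low control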
# * hit, by the source's call; i = inactive; x = not tested or not shown. Hits are enriched below; roughly 4.3% of the tested compounds scored in any of these assays.
SMILES,sPLA2-III inh,GRIN3A LBD mod,ADAM10 inh,FAS-TE inh,ADAM17 inh
Cc1ccc(NC(=O)c2ccc(N3C(=O)C4CC=C(Cl)CC4C3=O)cc2)cc1 (configuration not stated),-20,26*,2,7,0
Cc1ccc(NC(=O)c2ccc(NS(=O)(=O)/C=C/c3ccccc3)cc2)nc1,-41,18*,16,6,6
N#Cc1c(N)nc(-c2ccccc2)nc1-c1ccccc1,1,10*,9,7,2
COc1cccc(CNC(=O)C2CCN(S(=O)(=O)N3CCCCC3)CC2)c1,2,13*,8,-4,-2
Cc1csc(NC(=O)c2sc3nc(-c4cccs4)ccc3c2N)n1,x,28*,x,x,x
CCN1C(=O)[C@H]2[C@@H](c3ccc(C)cc3)N3C(=O)N(c4cccc(Cl)c4)C(=O)[C@@]3(Cc3ccccc3)[C@H]2C1=O,-25,-11,0,27,0
COC(=O)[C@]12C[C@H](CC(=O)NCc3ccccc3)C(=O)N(Cc3ccccc3)C1=C[C@H](C(C)C)O[C@@H]2C1CC1,-3,x,5,x,5
c1ccc(CCSc2nnc(-c3cccnc3)n2Cc2ccccc2)cc1,0,x,1,x,-1
COc1ccc2[nH]c(-c3ccccc3)cc2c1,-20,12*,-397,10,-203
CC(C)(C)C1CCC2(CC1)C(C#N)=C(SCC(=O)NC1CCCCC1)NC(=O)C2C#N (configuration not stated),-10,12*,10,29,0
COc1ccc(C2NC(=O)c3ccccc3N2)cc1COc1ccc(NC(C)=O)cc1 (configuration not stated),-7,x,i,x,-360
CC(=O)c1cc(-c2ccccc2)n(CC(=O)NCc2ccccc2)c1C,-6,x,0,x,3
CN(C(=O)COC(=O)c1ccccc1Nc1ccccc1)c1c(N)n(Cc2ccccc2)c(=O)[nH]c1=O,-6,24*,-76,9,-19
Cc1c(C(O)(c2ccccc2)c2ccccc2)[n+]2ccccc2n1C,3,x,3,x,-3
Brc1ccc(-c2csc(/N=C/N3CCCC3)n2)cc1,-3,0,6,7,3
CCC(=O)N1CCc2cc(Br)c(S(=O)(=O)N3CCC(C(=O)NC(C)(C)C)CC3)cc21,3,x,-7,x,-1
O=C(Nc1ccc(O)cc1)c1c(O)c2c([nH]c1=O)CCCC2,0,15*,-8,1,-10
CCCCCCCCN1C(=O)[C@@H](CC(=O)NCc2cccs2)C[C@@]2(C(=O)OC)C1=C[C@H](C(C)C)O[C@@H]2C1CC1,-5,x,-3,x,-4
O=C(CCCN1C(=O)/C(=C\c2cccs2)SC1=S)Nc1cccnc1,2,13*,-3,-2,3
CC(=O)Nc1ccc(Nc2cc(C)nc3c(-c4ccc(Cl)cc4)cnn23)cc1,6,30*,-19,-15,-9
Nc1ccc(C(=O)N/N=C/c2ccc(N3CCOCC3)s2)cc1,11,11*,-36,-4,-10
Cc1cc(N/N=C/c2ccc(O)c(C)c2O)nc(-c2ccccc2O)n1,-34,32*,-6,9,1
O=C(Cn1nnc(-c2ccc(N3CCOCC3)cc2)n1)c1cccc(F)c1,-39,x,-2,x,1
O=C1C=CC(=Nc2ccc3c(c2)Cc2cc(F)ccc2-3)O1,7,23*,-76,5,-18
O=C(Nc1nc2ccccc2s1)C1CC(=O)N(c2ccc(Br)cc2)C1 (configuration not stated),-11,16*,19,19,8
SMILES,sPLA2-III inh,GRIN3A LBD mod,ADAM10 inh,FAS-TE inh,ADAM17 inh
COc1ccc(C)cc1NS(=O)(=O)c1ccc(NS(=O)(=O)c2ccc(NC(C)=O)cc2)cc1,-27,0,-2,3,1
Cc1ccc(CNC(=S)Nc2ccc(NS(=O)(=O)c3ccc(C)cc3)cc2)cc1,-68,23*,4,12,0
O=C(CCNS(=O)(=O)c1ccc(Cl)cc1)N1CCCCCC1,1,11*,6,-3,2
Cc1noc(/C=C/N(C)C)c1S(=O)(=O)N1CCCC(C(=O)N2CCCCC2)C1 (configuration not stated),5,14*,-6,-8,-2
CC(=O)c1cc(-c2ccc3c(c2)OCO3)c(=O)n2c1CCC2,-1,x,-1,x,0
Cc1nc(NC(=O)/C=C/c2ccccc2)sc1C(=O)Nc1ccc(Cl)cc1,-4,38*,-17,-3,-2
CC(=O)NC(Cc1ccccc1)P(=O)(O)O (configuration not stated),4,x,-1,x,0
C=CCC[C@@H](Cc1ccc(F)cc1)C(=O)OC[C@H](Cc1c[nH]c2ccccc12)NC(=O)[C@@H](CC=C)CC(=O)N[C@@H](CO)Cc1ccccc1,-89,8,16,14,8
O=C(NCC1COc2ccccc2O1)c1ccc(NC(=O)c2cccc(F)c2)cc1 (configuration not stated),-3,x,0,x,1
O=C(CSc1n[nH]c(-c2cccnc2)n1)Nc1ccc([N+](=O)[O-])cc1,-1,10*,9,-3,3
CCOC(=O)C1C(C(=O)OC)=C(c2ccc(OC)cc2)c2ccccc2N1S(=O)(=O)C(F)(F)F (configuration not stated),-4,11*,1,14,1
Clc1nssc1=Nc1nncs1,5,25*,-21,-13,-2
Cc1cc(N2CCN(C(=O)Oc3ccc(-c4ccccc4)cc3)CC2)c2ccccc2n1,-2,x,-5,x,-3
CS(=O)(=O)N1CCC[C@]2(CC[C@@H](CCC#N)O2)C1,3,x,-2,x,0
C[C@H](CO)N1C[C@H](C)[C@@H](CN(C)C(=O)Nc2ccc(C(F)(F)F)cc2)Oc2ccc(NC(=O)Nc3ccc4c(c3)OCO4)cc2C1=O,-25,11*,4,16,4
O=S(=O)(CC1NCc2cc(F)ccc21)NCCc1ccccc1 (configuration not stated),6,x,-14,x,-3
O=C(Nc1ccc(C(F)(F)F)cc1)OC1CCC12CCCCC2 (configuration not stated),9,x,-1,x,0
CCOC(=O)c1sc(Nc2nc3c(OC)cccc3s2)nc1C,-3,x,-229,5,-61
OC(c1ccccc1)(c1ccccc1)C1CCN(CCCNc2ccccc2F)CC1,-20,x,0,x,-1
CN(C)Cc1c(C(=O)N/N=C/c2cccc(OCc3c(F)cccc3Cl)c2)nnn1-c1nonc1N,9,24*,-5,-3,-3
CCCc1nn(C)c(C(=O)Nc2cccc(CC)c2)c1Cl,1,12*,0,11,5
Cc1ccsc1/C=C/C1=Cc2c(sc(NC(=O)CSc3n[nH]c(N)n3)c2C#N)C(C)(C)C1,-4,10*,-7,-17,-5
O=C(Nc1ccc(Cl)c(Cl)c1)Nc1ccc(Br)cc1F,4,40*,7,22,3
Cc1ccc(C(=O)Nc2ccc(S(=O)(=O)N3CCOCC3)cc2)cc1C,-1,22*,5,7,-3
Cc1ccc(C(=O)CN2C(=O)C(=O)N(Cc3ccccc3)C2=O)cc1,-5,18*,-1,-1,-2
Cc1ccc(C(=O)Nc2ccc(NC(=O)c3cccs3)cc2)cc1[N+](=O)[O-],4,29*,3,-3,1
